Molecules are shown by their SMILES. Results filed as inconclusive are left out. Where a call stands in place of a potency, no number is given. Activity calls are given as the source filed them. Calls follow the shape of the dose curve; as a rule, active = well fitted cell-killing curve with a large enough effect in the repeat runs; inconclusive = weak or mixed curves, or effect the other way; inactive = flat fitted curve, though single readings scatter.

This assay can be described thus: cAMP Responsive Elements (CRE) small molecule antagonists, cell-based qHTS assay: qHTS cell viability counter screen (AID 2060913). Also: nearly all actives have a fitted effect of over 40% in size. As to conditions: CRE-bla HEK293T viability, CellTiter-Glo luminescence, 5 h; series mostly up to 92.4 µM. The source says:
U.S. Tox21 Program National Center for Advancing Translational Sciences [NCATS] Division of Preclinical Innovation [DPI] U.S. Environmental Protection Agency [EPA] National Institutes of Environmental Health Sciences [NIEHS] National Toxicology Program [NTP] U.S. Food and Drug Administration [FDA] Tox21 Assay Overview: CREB (cyclic-AMP Responsive Element Binding Protein) is a cellular transcription factor. It binds to certain DNA sequences called cAMP Responsive Elements (CRE) and regulates the transcription of the genes. […] This cell line can be used to find agonists/antagonists of the cyclic AMP signaling pathway. The activation of the report gene under culture conditions can be detected by fluorescence intensity. This cell line has been used to screen the Tox21 10K compound library to identify agonists that induce oxidative stress. The cytotoxicity of the Tox21 compound library against the CRE-bla cell line was tested in parallel by measuring the cell viability using CellTiter-Glo assay (Promega, Madison, WI) in the same wells.
Tox21 Assay Protocol Summary: CRE-bla Hek 293T cells were suspended in assay medium (DMEM containing 10% dialyzed FBS, 0.1 mM NEAA, 1 mM sodium pyruvate and 25 mM HEPES) and dispensed at 2,000 cells/4 uL /well into 1536-well black wall/clear bottom plates using a Multidrop Combi (ThermoFisher Scientific, Waltham, MA) dispenser. After the assay plates were incubated at 37 C/5% CO2 for 18 hrs, 23 nL of compounds dissolved in DMSO, positive controls or DMSO only was transferred to the assay plate by a pintool workstation (Kalypsys, San Diego, CA), followed by addition of 1 uL of 1.25uM NKH477 (0.25 uM as final concentration) in assay medium using a Flying Reagent Dispenser (Aurora Discovery, San Diego, CA). The plates were incubated at 37 C and 5% CO2 for 3 hrs. Then 1 uL of LiveBLAzer B/G FRET substrate (Invitrogen, Carlsbad, CA) was added to each well using Bioraptr Flying Reagent Dispenser (FRD, Aurora Discovery, San Diego, CA). The plates were incubated at room temperature for 2 h, then fluorescence intensities were measured using an Envision plate reader (PerkinElmer, Shelton, CT) at Excitation 405nm, Emission 460nm and 530nm. The % activity was determined from the ratio of 460nm/530nm. For cell viability readout that measures cytotoxicity, 4 uL /well of CellTiter-Glo reagent was added into the assay plates using Bioraptr FRD. After 30 min incubation at room temperature, the luminescence intensity in the assay plates was measured using a ViewLux (PerkinElmer, Shelton, CT) plate reader.
Take `COC1=CC(=O)O[C@@H](/C=C/c2ccc3c(c2)OCO3)C1`: the Potency entry was “inactive”.

Consider `O=P(Cl)(Cl)Cl`, for which the Potency entry was “inactive”.

Regarding `Cl/C=C/CCl`, the Potency entry is “inactive”.

With `CCOP(=S)(OCC)Oc1nc(Cl)n(C(C)C)n1`, the Potency entry is “inactive”.

For the compound `Cc1c(COC(=O)[C@@H]2[C@H](/C=C(\Cl)C(F)(F)F)C2(C)C)cccc1-c1ccccc1`, the Potency result was “inactive”.

`O=[N+]([O-])c1ccccc1O`: the Potency entry was “inactive”.

As to `C=C(C)CCl`, the Potency entry is “inactive”.

As for `Cc1cnc[nH]1`, the Potency result was “inactive”.

Consider `CS(=O)(=O)NC(=O)c1cc(Oc2ccc(C(F)(F)F)cc2Cl)ccc1[N+](=O)[O-]`, for which the Potency result was “inactive”.

As to `CC(C)=CCN1CC[C@@]2(C)c3cc(O)ccc3C[C@@H]1[C@@H]2C`, the Potency entry is “inactive”.

For the compound `Clc1cc2c(cc1Cl)Oc1cc(Cl)c(Cl)cc1O2`, the viability change, negative = cytotoxic was 7.14% [at 0.349 µM] (inactive).

For `O=c1c(C2CC(c3ccc(-c4ccc(Br)cc4)cc3)Cc3ccccc32)c(O)sc2ccccc12` (stereo not given), the Potency result is “inactive”.

Regarding `O=C(Cl)c1ccc(Cl)cc1`, the Potency entry is “inactive”.

Take `O=C(Cl)c1ccccc1F`: the Potency result was “inactive”.

Consider `CCCC(C)(COC(N)=O)COC(N)=O`, for which the Potency entry is “inactive”.

For `CCN(Cc1ccc(Cl)nc1)/C(=C/[N+](=O)[O-])NC`, the Potency result is “inactive”.

On to `CCCCCCCC(=O)Cl`, for which the Potency result is “inactive”.

`N#CC(CCc1ccc(Cl)cc1)(Cn1cncn1)c1ccccc1` (stereo not given): the Potency entry is “inactive”.

As for `O=c1[nH]c2ccccc2n1CCCN1CCC(n2c(=O)[nH]c3cc(Cl)ccc32)CC1`, the Potency result is “inactive”.

On to `OCC(Br)CBr` (stereo not given), for which the Potency entry was “inactive”.

As to `c1ccc2c(c1)oc1ccccc12`, the Potency entry is “inactive”.

As to `C=CC(=O)OCCCCCC(C)C`, the Potency entry is “inactive”.

With `CCCCCCCCCl`, the Potency result is “inactive”.

Take `CCC1(c2cccc(O)c2)CCCCN(C)C1` (stereo not given): the Potency entry was “inactive”.

Consider `Clc1cnc(Oc2ccc(Oc3ncc(Cl)cc3Cl)cc2)c(Cl)c1`, for which the Potency result was “inactive”.

Regarding `O=C(CCCN1CCC(n2c(=O)[nH]c3ccccc32)CC1)c1ccc(F)cc1`, the Potency entry is “inactive”.

As for `CNC(=O)Oc1cc(C)c(N(C)C)c(C)c1`, the Potency result was “inactive”.

In the case of `CC(C)CCCCCOC(=O)c1ccccc1C(=O)OCCCCCC(C)C`, the Potency result is “inactive”.

As to `CC(C)(C)C(O)(CCc1ccc(Cl)cc1)Cn1cncn1` (stereo not given), the Potency result is “inactive”.

With `CCCCCCCCCCCCCl`, the Potency entry was “inactive”.

On to `CCN(N=O)C(N)=O`, for which the Potency result was “inactive”.

Consider `CS(=O)(=O)c1cc(C(F)(F)F)ccc1C(=O)c1cnoc1C1CC1`, for which the Potency entry was “inactive”.

Turning to `N#C/C=C/c1ccccc1`, the Potency entry is “inactive”.

With `O=C(O)C(F)(F)C(F)(F)C(F)(F)C(F)(F)C(F)(F)C(F)(F)C(F)(F)C(F)(F)C(F)(F)C(F)(F)F`, the Potency entry is “inactive”.

With `Cc1cc(C)c(C(=O)P(=O)(C(=O)c2c(C)cc(C)cc2C)c2ccccc2)c(C)c1`, the Potency result is “inactive”.

Regarding `Cc1ccc2c(c1)C1CN(C)CCC1N2` (stereo not given), the viability change, negative = cytotoxic was -0.367% [at 18.9 µM] (inactive).

As to `O=C(NC(=O)c1ccccc1Cl)Nc1ccc(OC(F)(F)F)cc1`, the Potency entry is “inactive”.

On to `CC(=O)[C@H]1CC[C@H]2[C@@H]3CC[C@H]4C[C@H](O)CC[C@]4(C)[C@H]3C(=O)C[C@]12C`, for which the Potency entry is “inactive”.

On to `C=C1C[C@@H]2[C@H](CC[C@]3(C)C(=O)CC[C@@H]23)[C@@]2(C)C=CC(=O)C=C12`, for which the Potency entry is “inactive”.

Consider `N[C@@H]1C[C@H]1c1ccccc1`, for which the Potency result was “inactive”.
